Laboratory results reported in the supplement of paper PMC11732987, “Enantioselective OTUD7B fragment discovery through chemoproteomics screening and high-throughput optimisation” (Communications Chemistry, 2025).

Experiments:
Assay in all cases: log2 ratio of Biotin-Ahx-Ub-VS probe labelling (fragment/DMSO); higher = less target engagement (more negative = stronger competition), active = hit call of the paper (q ≤ 0.05, log2 ratio ≤ -1)
Details in all cases: compound concentration: 200 uM; treatment time: 3 h
USP19 = target: T1, USP19 (UniProt O94966)
T1 sequence (whole entry): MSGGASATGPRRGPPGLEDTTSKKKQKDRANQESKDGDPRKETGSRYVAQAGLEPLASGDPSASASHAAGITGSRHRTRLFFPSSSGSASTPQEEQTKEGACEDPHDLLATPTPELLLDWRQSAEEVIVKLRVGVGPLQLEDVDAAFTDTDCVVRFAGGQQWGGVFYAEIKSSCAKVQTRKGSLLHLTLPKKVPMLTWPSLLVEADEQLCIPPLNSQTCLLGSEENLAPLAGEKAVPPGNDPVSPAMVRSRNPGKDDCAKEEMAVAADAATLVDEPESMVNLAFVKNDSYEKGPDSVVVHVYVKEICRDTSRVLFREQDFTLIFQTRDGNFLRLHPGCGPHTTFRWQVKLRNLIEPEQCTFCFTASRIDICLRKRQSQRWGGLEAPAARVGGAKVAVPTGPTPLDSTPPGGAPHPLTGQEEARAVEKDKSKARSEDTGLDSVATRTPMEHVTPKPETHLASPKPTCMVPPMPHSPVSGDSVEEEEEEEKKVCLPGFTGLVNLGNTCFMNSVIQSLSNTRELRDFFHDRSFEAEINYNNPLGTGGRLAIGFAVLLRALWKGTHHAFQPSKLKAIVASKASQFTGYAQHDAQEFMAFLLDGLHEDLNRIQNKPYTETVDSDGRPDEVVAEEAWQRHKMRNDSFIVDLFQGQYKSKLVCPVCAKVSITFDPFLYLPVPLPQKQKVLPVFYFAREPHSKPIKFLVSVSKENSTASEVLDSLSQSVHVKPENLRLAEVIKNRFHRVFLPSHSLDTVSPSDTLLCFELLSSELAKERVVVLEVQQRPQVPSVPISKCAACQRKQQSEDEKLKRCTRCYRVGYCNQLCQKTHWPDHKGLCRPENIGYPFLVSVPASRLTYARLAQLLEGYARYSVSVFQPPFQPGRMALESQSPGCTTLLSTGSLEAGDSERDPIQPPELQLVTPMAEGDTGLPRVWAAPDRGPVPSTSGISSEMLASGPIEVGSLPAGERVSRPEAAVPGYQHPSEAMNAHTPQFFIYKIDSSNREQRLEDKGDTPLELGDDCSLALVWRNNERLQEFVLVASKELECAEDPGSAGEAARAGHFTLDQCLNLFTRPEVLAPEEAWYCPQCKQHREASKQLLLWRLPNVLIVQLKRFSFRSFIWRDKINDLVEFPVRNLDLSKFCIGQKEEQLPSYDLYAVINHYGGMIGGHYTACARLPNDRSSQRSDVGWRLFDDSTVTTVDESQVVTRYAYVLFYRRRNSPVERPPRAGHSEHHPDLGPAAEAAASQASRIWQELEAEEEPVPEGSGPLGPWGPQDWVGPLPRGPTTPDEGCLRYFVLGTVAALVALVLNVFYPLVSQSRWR
Summary of the method: (§1)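 Triplicate samples of HEK293T lysate, 495 µg each, received fragment at 200 µM or vehicle for 3 h, followed by Biotin-Ahx-Ub-VS (0.5 µM final) for 1 h. After NeutrAvidin enrichment of labelled DUBs and LysC/trypsin digestion, peptides were run by diaPASEF LC-MS/MS. The values are average log2 fragment/vehicle ratios from global-median-normalised Spectronaut label-free quantities, tested by unpaired t-test on proteins having ≥2 unique peptides.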

USP24 = USP24 (UniProt Q9UPU5)
Summary of the method: as §1

USP25 = target: T2, USP25 (UniProt Q9UHP3)
T2 sequence (whole entry): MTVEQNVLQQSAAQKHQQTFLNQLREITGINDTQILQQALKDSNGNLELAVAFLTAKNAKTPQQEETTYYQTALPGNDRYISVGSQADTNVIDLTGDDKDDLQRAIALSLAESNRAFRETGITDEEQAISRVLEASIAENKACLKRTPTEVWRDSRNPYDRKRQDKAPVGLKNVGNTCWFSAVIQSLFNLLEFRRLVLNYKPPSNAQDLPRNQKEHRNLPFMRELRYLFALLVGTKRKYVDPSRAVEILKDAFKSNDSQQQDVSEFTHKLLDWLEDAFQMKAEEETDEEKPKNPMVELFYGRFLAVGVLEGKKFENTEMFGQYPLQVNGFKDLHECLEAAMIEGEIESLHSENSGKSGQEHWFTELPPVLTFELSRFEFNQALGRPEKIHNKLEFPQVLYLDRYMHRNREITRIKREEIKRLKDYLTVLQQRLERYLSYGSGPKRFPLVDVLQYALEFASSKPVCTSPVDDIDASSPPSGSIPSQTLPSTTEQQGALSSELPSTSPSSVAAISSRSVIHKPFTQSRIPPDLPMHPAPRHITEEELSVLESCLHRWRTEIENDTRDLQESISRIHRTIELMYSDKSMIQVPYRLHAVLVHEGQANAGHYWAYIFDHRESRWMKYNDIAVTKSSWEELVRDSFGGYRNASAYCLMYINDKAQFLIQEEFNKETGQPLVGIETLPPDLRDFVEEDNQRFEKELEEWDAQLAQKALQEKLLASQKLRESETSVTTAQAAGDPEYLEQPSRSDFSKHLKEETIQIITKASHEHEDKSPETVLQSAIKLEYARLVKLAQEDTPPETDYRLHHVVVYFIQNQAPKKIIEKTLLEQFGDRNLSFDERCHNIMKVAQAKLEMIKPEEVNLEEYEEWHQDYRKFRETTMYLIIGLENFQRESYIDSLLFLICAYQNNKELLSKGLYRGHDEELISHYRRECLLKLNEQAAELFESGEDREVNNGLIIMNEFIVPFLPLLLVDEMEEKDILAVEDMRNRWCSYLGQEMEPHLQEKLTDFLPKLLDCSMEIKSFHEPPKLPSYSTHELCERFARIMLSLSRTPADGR
Summary of the method: as §1

USP28 = target: T3, USP28 (UniProt Q96RU2)
T3 sequence (whole entry): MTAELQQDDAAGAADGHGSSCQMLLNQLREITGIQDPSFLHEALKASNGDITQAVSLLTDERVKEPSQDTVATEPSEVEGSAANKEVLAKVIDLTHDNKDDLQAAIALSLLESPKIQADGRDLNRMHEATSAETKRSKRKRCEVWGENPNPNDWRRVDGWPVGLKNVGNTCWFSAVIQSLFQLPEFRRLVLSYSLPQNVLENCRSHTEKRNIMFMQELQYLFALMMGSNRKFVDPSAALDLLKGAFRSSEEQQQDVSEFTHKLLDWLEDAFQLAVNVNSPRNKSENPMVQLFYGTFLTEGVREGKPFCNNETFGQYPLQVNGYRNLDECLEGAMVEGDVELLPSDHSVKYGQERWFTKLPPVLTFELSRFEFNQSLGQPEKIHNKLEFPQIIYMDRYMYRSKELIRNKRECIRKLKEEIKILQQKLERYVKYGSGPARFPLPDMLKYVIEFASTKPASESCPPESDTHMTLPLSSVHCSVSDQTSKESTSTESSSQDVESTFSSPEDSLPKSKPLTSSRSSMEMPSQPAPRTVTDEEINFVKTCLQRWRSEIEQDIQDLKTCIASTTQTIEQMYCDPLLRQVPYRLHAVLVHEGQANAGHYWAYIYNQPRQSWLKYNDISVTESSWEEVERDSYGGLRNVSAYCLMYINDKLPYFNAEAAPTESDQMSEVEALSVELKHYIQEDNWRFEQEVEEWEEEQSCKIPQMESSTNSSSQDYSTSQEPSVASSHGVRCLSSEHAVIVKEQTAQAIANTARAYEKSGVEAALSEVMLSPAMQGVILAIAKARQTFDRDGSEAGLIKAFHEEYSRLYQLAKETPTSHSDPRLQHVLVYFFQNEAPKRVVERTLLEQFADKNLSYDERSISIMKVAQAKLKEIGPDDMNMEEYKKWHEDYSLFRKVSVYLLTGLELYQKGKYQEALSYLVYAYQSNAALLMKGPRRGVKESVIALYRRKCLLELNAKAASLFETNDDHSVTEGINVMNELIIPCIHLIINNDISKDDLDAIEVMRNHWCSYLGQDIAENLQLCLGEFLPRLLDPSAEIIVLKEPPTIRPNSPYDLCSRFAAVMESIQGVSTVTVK
Summary of the method: as §1

Measured: log2 ratio of Biotin-Ahx-Ub-VS probe labelling

Sequence of USP24 (Q9UPU5 whole entry): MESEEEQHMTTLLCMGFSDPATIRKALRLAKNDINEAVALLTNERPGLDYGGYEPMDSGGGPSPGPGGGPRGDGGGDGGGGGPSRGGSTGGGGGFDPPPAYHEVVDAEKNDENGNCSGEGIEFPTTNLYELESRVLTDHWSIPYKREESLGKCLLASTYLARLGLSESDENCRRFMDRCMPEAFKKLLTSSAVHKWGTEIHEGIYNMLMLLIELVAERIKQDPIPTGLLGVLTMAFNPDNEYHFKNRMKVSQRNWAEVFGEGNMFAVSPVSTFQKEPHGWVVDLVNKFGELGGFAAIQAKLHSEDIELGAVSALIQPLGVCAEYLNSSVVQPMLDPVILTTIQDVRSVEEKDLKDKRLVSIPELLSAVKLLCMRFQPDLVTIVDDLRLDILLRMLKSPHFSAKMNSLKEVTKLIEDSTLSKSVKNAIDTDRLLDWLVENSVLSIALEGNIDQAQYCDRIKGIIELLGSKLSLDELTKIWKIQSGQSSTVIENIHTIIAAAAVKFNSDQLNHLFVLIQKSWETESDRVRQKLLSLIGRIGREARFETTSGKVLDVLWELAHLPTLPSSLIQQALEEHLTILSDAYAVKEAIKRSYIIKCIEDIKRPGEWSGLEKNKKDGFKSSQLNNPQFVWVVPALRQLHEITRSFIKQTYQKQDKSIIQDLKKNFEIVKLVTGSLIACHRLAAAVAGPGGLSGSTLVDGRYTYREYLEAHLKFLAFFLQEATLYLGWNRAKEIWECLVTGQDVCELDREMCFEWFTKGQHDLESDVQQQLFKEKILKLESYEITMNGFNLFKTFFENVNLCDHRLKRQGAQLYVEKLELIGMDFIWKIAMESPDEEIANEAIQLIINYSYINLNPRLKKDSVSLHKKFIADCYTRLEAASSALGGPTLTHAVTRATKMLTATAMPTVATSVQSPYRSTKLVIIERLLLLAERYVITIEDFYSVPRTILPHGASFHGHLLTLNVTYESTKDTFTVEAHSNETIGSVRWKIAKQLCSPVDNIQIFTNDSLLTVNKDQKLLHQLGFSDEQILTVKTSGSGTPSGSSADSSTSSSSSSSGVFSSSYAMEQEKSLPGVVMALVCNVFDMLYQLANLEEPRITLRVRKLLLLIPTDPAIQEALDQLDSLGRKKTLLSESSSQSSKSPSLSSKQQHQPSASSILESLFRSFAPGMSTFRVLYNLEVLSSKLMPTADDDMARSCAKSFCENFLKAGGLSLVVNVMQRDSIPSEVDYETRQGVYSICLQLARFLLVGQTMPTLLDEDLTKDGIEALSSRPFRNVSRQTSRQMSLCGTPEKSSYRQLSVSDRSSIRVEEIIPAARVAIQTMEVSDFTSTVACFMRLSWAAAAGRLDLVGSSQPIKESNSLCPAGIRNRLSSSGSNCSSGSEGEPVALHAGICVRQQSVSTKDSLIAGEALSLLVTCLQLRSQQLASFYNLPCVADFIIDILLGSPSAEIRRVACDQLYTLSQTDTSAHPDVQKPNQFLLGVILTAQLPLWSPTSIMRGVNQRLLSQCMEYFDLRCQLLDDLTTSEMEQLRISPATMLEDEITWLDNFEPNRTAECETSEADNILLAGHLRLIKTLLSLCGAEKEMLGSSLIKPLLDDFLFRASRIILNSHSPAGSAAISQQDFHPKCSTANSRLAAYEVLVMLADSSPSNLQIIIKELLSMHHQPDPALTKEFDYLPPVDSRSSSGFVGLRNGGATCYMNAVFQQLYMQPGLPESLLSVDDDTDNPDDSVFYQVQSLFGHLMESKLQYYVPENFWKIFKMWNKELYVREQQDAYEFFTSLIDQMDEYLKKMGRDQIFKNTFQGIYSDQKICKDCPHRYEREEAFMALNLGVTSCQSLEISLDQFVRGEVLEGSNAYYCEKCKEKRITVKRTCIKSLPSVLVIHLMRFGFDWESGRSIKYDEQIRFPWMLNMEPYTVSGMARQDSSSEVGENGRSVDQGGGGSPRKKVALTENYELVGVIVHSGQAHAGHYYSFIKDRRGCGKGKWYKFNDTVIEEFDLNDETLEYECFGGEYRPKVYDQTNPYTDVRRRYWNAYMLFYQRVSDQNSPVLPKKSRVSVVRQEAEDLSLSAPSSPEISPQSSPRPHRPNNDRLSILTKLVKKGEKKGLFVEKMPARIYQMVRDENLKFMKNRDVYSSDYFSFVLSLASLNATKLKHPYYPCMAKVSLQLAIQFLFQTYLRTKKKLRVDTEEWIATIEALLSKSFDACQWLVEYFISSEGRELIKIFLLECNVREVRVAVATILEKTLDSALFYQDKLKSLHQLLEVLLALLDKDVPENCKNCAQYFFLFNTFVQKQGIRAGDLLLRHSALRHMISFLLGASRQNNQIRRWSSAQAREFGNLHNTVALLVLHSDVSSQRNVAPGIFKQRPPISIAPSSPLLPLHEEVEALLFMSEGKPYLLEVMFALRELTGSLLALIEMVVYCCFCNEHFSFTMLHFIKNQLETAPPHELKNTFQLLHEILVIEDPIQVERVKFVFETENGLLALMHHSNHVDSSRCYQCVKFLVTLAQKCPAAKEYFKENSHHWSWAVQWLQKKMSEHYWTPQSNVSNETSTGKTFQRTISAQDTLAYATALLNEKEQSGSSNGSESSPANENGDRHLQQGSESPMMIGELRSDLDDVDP

O=C(CCl)N1CCC(C(=O)N2CCCCCC2)CC1
inactive: USP19 -0.129 | USP24 -0.141 | USP25 -0.0854 | USP28 -0.307
